# Experimental data as given in paper doi:10.1101/2025.02.07.636106.
# Key:
# [1] = biological target: AP-1 complex subunit sigma-1A (UniProt P61966); test: cross-linking mass spectrometry
# [2] = biological target: AP-1 complex subunit mu-1 (UniProt Q9BXS5); test: co-fractionation; cross-linking mass spectrometry
# [3] = biological target: Elongation factor 1-alpha 1 (UniProt P68104); test: cross-linking mass spectrometry
# Histone deacetylase 2 = Histone deacetylase 2 (UniProt Q92769); test: cross-link between two proteins; cross-linking mass spectrometry
# Peregrin = Peregrin (UniProt P55201); test: as above
# Abl interactor 1 = Abl interactor 1 (UniProt Q8IZP0); test: co-fractionation; cross-linking mass spectrometry
# [4] = biological target: Dolichyl-diphosphooligosaccharide--protein glycosyltransferase subunit DAD1 (UniProt P61803); test: co-fractionation; cross-linking mass spectrometry
# [5] = biological target: 26S proteasome non-ATPase regulatory subunit 7 (UniProt P51665); test: cross-link between two proteins; cross-linking mass spectrometry
# [6] = biological target: 26S proteasome regulatory subunit 10B (UniProt P62333); test: as above
# [7] = biological target: Activity-dependent neuroprotector homeobox protein (UniProt Q9H2P0); test: as above
# [8] = biological target: B-cell receptor-associated protein 29 (UniProt Q9UHQ4); test: as above
# [9] = biological target: BTB/POZ domain-containing protein 7 (UniProt Q9P203); test: as above
# [10] = biological target: Cytochrome b-c1 complex subunit Rieske, mitochondrial (UniProt P47985); test: as above
# Elongin-A = Elongin-A (UniProt Q14241); test: as above
# [11] = biological target: Endoplasmic reticulum chaperone BiP (UniProt P11021); test: as above
# Histone H2B type 1-M = Histone H2B type 1-M (UniProt Q99879); test: as above
# Histone deacetylase 1 [12] = biological target: Histone deacetylase 1 (UniProt Q13547); test: as above
# [13] = biological target: Histone-lysine N-methyltransferase 2A (UniProt Q03164); test: as above
# [14] = biological target: Histone-lysine N-methyltransferase, H3 lysine-36 specific (UniProt Q96L73); test: as above
# [15] = biological target: Keratin, type I cytoskeletal 10 (UniProt P13645); test: as above
# [16] = biological target: KxDL motif-containing protein 1 (UniProt Q9BQD3); test: as above
# [17] = biological target: Lymphatic vessel endothelial hyaluronic acid receptor 1 (UniProt Q9Y5Y7); test: as above
# [18] = biological target: Melanoma inhibitory activity protein 2 (UniProt Q96PC5); test: as above
# Zinc finger protein DPF3 = Zinc finger protein DPF3 (UniProt Q92784); test: as above
# [19] = biological target: Metastasis-associated protein MTA3 (UniProt Q9BTC8); test: as above
# [20] = biological target: Methyl-CpG-binding domain protein 2 (UniProt Q9UBB5); test: as above
# Protein DOP1B = Protein DOP1B (UniProt Q9Y3R5); test: as above
# [21] = biological target: Transcriptional repressor p66-alpha (UniProt Q86YP4); test: as above
# [22] = biological target: Transcriptional repressor p66-beta (UniProt Q8WXI9); test: as above
# [23] = biological target: Tyrosine-protein phosphatase non-receptor type 14 (UniProt Q15678); test: as above
# Histone deacetylase 1 [24] = biological target: Histone deacetylase 1 (UniProt Q13547); test: cross-link between two proteins; affinity purification or IP with mass spectrometry; cross-linking mass spectrometry
# [25] = biological target: Paired amphipathic helix protein Sin3a (UniProt Q96ST3); test: cross-link between two proteins; cross-linking mass spectrometry
# [26] = biological target: Pre-mRNA-splicing factor CWC25 homolog (UniProt Q9NXE8); test: as above
# [27] = biological target: Guanine nucleotide-binding protein G(i) subunit alpha-3 (UniProt P08754); test: co-fractionation; co-fractionation; cross-linking mass spectrometry
# [28] = biological target: Heat shock-related 70 kDa protein 2 (UniProt P54652); test: as above
# Tubulin alpha-3E chain = Tubulin alpha-3E chain (UniProt Q6PEY2); test: as above
# AP-2 complex subunit mu = AP-2 complex subunit mu (UniProt Q96CW1); test: cross-link between two proteins; co-fractionation; cross-linking mass spectrometry
# [29] = biological target: Proteasome subunit alpha type-5 (UniProt P28066); test: as above
# [30] = biological target: Proteasome subunit beta type-4 (UniProt P28070); test: as above
# [31] = biological target: Proteasome subunit beta type-7 (UniProt Q99436); test: as above
# [32] = biological target: Dolichyl-diphosphooligosaccharide--protein glycosyltransferase 48 kDa subunit (UniProt P39656); test: cross-link between two proteins; affinity purification or IP with mass spectrometry; cross-linking mass spectrometry
# 14-3-3 protein epsilon = 14-3-3 protein epsilon (UniProt P62258); test: cross-linking mass spectrometry
# [33] = biological target: Calcineurin B homologous protein 1 (UniProt Q99653); test: cross-linking mass spectrometry
# [34] = biological target: Charged multivesicular body protein 1a (UniProt Q9HD42); test: cross-linking mass spectrometry
# [35] = biological target: Charged multivesicular body protein 3 (UniProt Q9Y3E7); test: cross-linking mass spectrometry
# [36] = biological target: Charged multivesicular body protein 1b (UniProt Q7LBR1); test: cross-linking mass spectrometry
# [37] = biological target: Charged multivesicular body protein 4b (UniProt Q9H444); test: cross-linking mass spectrometry
# [38] = biological target: Endoplasmic reticulum resident protein 44 (UniProt Q9BS26); test: cross-linking mass spectrometry
# Integrin beta-5 = Integrin beta-5 (UniProt P18084); test: cross-linking mass spectrometry
# Laminin subunit gamma-1 = Laminin subunit gamma-1 (UniProt P11047); test: cross-linking mass spectrometry
# [39] = biological target: Splicing factor 3A subunit 1 (UniProt Q15459); test: cross-linking mass spectrometry
# [40] = biological target: Splicing factor 3B subunit 2 (UniProt Q13435); test: cross-linking mass spectrometry
# [41] = biological target: Splicing factor 3B subunit 5 (UniProt Q9BWJ5); test: cross-linking mass spectrometry
# Splicing factor 45 = Splicing factor 45 (UniProt Q96I25); test: cross-linking mass spectrometry
# Syntaxin-8 = Syntaxin-8 (UniProt Q9UNK0); test: cross-linking mass spectrometry
# [42] = biological target: U1 small nuclear ribonucleoprotein A (UniProt P09012); test: cross-linking mass spectrometry
# [43] = biological target: Vacuolar protein sorting-associated protein 16 homolog (UniProt Q9H269); test: cross-linking mass spectrometry
# [44] = biological target: Vacuolar protein sorting-associated protein 45 (UniProt Q9NRW7); test: cross-linking mass spectrometry
# [45] = biological target: Vesicle transport through interaction with t-SNAREs homolog 1A (UniProt Q96AJ9); test: cross-linking mass spectrometry
# [46] = biological target: Metastasis-associated protein MTA2 (UniProt O94776); test: cross-link between two proteins; cross-linking mass spectrometry
# [47] = biological target: Methyl-CpG-binding domain protein 3 (UniProt O95983); test: as above
# Plexin-A1 = Plexin-A1 (UniProt Q9UIW2); test: as above
# [48] = biological target: Polyadenylate-binding protein 3 (UniProt Q9H361); test: as above
# [49] = biological target: Probable serine carboxypeptidase CPVL (UniProt Q9H3G5); test: as above
# [50] = biological target: Proteasome subunit beta type-3 (UniProt P49720); test: as above
# [51] = biological target: Putative elongation factor 1-alpha-like 3 (UniProt Q5VTE0); test: as above
# [52] = biological target: Putative heat shock protein HSP 90-alpha A4 (UniProt Q58FG1); test: as above
# RNA-binding protein Raly = RNA-binding protein Raly (UniProt Q9UKM9); test: as above
# [53] = biological target: SIR2 antiphage-like protein 2 (UniProt Q9NWS6); test: as above
# [54] = biological target: Serine palmitoyltransferase 2 (UniProt O15270); test: as above
# [55] = biological target: Serine/threonine-protein kinase MARK2 (UniProt Q7KZI7); test: as above
# [56] = biological target: Splicing factor 3B subunit 2 (UniProt Q13435); test: as above
# [57] = biological target: Structural maintenance of chromosomes protein 3 (UniProt Q9UQE7); test: as above
# [58] = biological target: Succinate dehydrogenase [ubiquinone] flavoprotein subunit, mitochondrial (UniProt P31040); test: as above
# THO complex subunit 2 = THO complex subunit 2 (UniProt Q8NI27); test: as above
# THO complex subunit 3 = THO complex subunit 3 (UniProt Q96J01); test: as above
# [59] = biological target: Transforming protein RhoA (UniProt P61586); test: as above
# [60] = biological target: V-type proton ATPase subunit D (UniProt Q9Y5K8); test: as above
# Chain of Heat shock protein HSP 90-beta, P08238 (P08238 whole entry): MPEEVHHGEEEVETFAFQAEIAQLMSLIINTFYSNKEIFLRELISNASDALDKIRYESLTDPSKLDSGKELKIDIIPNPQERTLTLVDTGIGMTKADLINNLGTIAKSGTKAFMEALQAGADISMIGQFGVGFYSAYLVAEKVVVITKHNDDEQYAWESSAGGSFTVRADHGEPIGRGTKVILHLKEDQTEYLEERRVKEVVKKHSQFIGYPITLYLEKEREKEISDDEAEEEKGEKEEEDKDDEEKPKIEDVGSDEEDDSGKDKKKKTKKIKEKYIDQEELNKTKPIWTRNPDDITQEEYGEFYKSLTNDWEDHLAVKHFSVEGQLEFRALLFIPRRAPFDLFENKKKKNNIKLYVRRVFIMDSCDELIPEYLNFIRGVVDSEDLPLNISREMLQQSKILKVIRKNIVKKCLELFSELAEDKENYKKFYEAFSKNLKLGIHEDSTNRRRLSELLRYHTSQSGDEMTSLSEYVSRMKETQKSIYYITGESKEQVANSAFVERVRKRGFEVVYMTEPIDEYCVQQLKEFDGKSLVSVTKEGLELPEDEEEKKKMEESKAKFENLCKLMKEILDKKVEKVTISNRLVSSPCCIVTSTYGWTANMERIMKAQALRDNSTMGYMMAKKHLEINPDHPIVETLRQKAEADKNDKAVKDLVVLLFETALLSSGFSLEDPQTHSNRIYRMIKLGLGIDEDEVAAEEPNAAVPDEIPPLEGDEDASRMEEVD
# Chain of Histone deacetylase 1 (Q13547 whole entry): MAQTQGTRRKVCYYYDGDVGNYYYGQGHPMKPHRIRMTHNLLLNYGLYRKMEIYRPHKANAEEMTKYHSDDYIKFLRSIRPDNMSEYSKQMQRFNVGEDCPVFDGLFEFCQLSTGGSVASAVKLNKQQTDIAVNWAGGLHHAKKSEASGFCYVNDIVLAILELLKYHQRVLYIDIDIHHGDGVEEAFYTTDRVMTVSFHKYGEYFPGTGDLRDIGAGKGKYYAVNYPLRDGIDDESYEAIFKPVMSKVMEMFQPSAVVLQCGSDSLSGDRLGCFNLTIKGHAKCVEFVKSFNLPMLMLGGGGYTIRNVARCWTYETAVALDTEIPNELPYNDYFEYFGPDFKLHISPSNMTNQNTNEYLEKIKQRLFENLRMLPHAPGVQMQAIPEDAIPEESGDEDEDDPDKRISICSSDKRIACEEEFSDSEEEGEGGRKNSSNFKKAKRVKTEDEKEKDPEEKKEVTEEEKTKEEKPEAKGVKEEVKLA
# Chain of Charged multivesicular body protein 3 (Q9Y3E7 whole entry): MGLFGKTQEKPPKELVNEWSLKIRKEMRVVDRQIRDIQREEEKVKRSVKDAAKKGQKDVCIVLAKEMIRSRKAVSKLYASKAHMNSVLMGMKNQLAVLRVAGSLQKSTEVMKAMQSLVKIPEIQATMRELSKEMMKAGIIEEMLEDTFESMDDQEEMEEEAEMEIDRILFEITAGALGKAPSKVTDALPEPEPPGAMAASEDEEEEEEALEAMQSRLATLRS
# Chain of Melanoma inhibitory activity protein 2 (Q96PC5 whole entry): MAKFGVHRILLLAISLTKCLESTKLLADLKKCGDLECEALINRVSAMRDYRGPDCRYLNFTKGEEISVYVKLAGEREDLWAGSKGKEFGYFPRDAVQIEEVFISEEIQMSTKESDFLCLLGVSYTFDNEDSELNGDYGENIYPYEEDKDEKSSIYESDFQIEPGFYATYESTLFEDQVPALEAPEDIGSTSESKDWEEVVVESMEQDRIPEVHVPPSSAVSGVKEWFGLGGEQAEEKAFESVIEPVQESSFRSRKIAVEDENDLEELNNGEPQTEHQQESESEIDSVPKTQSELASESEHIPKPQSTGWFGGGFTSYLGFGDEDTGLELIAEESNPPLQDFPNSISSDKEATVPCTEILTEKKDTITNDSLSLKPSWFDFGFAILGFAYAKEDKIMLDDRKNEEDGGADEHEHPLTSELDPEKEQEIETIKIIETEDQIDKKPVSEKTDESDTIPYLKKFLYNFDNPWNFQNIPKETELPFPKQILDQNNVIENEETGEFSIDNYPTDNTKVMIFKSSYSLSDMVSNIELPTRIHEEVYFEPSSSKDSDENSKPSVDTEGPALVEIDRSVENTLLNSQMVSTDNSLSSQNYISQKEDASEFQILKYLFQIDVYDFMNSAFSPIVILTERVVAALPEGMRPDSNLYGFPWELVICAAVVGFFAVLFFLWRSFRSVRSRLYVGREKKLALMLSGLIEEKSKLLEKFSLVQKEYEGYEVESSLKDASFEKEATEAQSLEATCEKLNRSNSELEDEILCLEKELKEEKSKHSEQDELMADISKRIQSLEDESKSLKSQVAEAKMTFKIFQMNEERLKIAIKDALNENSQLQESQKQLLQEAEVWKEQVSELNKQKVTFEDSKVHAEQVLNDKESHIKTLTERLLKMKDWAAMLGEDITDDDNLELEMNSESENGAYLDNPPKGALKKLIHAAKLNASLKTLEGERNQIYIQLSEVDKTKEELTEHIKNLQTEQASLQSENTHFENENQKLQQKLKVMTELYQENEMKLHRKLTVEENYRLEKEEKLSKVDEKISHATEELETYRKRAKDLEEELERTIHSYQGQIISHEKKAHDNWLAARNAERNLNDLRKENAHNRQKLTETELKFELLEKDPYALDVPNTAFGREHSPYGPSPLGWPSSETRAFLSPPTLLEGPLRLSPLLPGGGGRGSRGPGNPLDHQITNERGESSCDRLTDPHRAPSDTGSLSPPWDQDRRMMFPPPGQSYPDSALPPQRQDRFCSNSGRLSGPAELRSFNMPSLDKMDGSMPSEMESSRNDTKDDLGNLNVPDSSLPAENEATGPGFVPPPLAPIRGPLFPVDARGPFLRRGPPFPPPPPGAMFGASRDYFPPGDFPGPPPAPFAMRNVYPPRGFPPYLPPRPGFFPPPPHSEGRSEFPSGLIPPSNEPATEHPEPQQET
# Chain of Dolichyl-diphosphooligosaccharide--protein glycosyltransferase subunit DAD1 (P61803 whole entry): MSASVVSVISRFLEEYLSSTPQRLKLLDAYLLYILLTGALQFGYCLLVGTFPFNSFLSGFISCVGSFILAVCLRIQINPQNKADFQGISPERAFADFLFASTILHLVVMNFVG
# Chain of Charged multivesicular body protein 1a (Q9HD42 whole entry): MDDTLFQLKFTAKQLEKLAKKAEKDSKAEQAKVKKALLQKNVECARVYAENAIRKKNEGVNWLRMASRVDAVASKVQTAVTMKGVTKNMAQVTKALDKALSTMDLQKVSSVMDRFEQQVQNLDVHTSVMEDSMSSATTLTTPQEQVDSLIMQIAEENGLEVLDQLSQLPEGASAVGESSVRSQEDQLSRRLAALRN
# Chain of AP-1 complex subunit mu-1 (Q9BXS5 whole entry, one chain of several): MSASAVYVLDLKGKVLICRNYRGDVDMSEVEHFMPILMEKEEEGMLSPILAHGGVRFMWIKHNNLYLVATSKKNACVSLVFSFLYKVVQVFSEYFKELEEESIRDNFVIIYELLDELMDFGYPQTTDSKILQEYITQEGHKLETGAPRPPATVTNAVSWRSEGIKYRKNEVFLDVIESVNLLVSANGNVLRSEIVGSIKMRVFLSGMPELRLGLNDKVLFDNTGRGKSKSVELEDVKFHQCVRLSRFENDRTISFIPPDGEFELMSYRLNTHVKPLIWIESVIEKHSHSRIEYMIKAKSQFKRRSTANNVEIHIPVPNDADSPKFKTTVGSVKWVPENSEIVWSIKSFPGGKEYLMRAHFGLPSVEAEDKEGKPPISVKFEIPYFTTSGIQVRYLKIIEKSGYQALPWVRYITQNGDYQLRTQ
# Chain of Proteasome subunit beta type-7 (Q99436 whole entry): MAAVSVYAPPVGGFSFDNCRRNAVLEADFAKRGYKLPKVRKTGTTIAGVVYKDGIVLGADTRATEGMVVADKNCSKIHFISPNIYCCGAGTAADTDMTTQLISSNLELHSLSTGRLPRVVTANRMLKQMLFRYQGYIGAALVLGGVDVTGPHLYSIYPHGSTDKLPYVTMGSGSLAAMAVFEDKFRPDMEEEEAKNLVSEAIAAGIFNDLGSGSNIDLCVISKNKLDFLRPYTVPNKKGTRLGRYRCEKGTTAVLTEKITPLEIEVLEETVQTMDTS
# Chain of Methyl-CpG-binding domain protein 2 (Q9UBB5 whole entry, the tested form may be a part): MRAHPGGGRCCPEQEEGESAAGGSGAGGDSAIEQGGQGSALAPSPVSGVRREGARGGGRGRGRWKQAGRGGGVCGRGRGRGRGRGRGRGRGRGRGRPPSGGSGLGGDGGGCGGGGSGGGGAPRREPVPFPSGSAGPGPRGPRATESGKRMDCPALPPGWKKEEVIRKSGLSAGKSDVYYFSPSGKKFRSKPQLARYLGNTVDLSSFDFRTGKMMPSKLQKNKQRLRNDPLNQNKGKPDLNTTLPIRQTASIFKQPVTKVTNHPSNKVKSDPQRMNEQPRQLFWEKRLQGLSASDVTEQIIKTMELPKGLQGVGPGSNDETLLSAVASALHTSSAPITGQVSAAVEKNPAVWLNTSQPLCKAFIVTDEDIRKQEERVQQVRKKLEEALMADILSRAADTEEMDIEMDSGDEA
# Chain of Vesicle transport through interaction with t-SNAREs homolog 1A (Q96AJ9 whole entry): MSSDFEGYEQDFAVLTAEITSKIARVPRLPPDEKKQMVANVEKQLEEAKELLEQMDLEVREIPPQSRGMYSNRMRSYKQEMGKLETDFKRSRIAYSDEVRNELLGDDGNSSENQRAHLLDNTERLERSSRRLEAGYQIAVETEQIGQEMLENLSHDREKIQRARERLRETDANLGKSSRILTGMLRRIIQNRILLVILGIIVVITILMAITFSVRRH
# Chain of Putative elongation factor 1-alpha-like 3 (Q5VTE0 whole entry): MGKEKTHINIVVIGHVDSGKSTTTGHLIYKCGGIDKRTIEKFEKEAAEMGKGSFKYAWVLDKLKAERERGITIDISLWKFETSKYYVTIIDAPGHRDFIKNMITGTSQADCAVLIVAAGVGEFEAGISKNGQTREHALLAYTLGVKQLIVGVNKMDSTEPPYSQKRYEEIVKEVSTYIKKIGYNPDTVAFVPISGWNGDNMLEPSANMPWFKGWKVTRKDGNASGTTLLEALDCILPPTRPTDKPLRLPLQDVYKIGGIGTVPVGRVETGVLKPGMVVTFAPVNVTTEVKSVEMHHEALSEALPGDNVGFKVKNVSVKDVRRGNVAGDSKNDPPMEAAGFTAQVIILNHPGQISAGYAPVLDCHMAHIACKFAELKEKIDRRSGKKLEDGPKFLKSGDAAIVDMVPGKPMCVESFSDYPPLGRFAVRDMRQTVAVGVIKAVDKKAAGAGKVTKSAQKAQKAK
substance,measurement,setting,value
"AP-1 complex subunit gamma-1, O43747",listed as a hit,[1],yes
same,listed as a hit,[2],yes
"Heat shock protein HSP 90-beta, P08238",listed as a hit,[3],yes
same,listed as a hit,Histone deacetylase 2,yes
same,listed as a hit,Peregrin,yes
"AP-1 complex subunit sigma-1A, P61966",listed as a hit,[2],yes
"Cytoplasmic FMR1-interacting protein 1, Q7L576",listed as a hit,Abl interactor 1,yes
"Dolichyl-diphosphooligosaccharide--protein glycosyltransferase subunit 2, P04844",listed as a hit,[4],yes
"Dolichyl-diphosphooligosaccharide--protein glycosyltransferase subunit 1, P04843",listed as a hit,[4],yes
"26S proteasome non-ATPase regulatory subunit 12, O00232",listed as a hit,[5],yes
"Proteasome subunit alpha type-3, P25788",listed as a hit,[6],yes
"ATP-dependent chromatin remodeler CHD4, Q14839",listed as a hit,[7],yes
"Leucine-rich repeat-containing protein 59, Q96AG4",listed as a hit,[8],yes
"Secretory carrier-associated membrane protein 3, O14828",listed as a hit,[9],yes
"Putative cytochrome b-c1 complex subunit Rieske-like protein 1, P0C7P4",listed as a hit,[10],yes
"ATP synthase peripheral stalk subunit OSCP, mitochondrial, P48047",listed as a hit,Elongin-A,yes
"DNA/RNA-binding protein KIN17, O60870",listed as a hit,[11],yes
"ADP/ATP translocase 3, P12236",listed as a hit,Histone H2B type 1-M,yes
"Collagen alpha-5(IV) chain, P29400",listed as a hit,Histone deacetylase 1 [12],yes
"Prohibitin 1, P35232",listed as a hit,[13],yes
"Protein-L-isoaspartate(D-aspartate) O-methyltransferase, P22061",listed as a hit,[14],yes
"Keratin, type II cytoskeletal 1, P04264",listed as a hit,[15],yes
"Biogenesis of lysosome-related organelles complex 1 subunit 1, P78537",listed as a hit,[16],yes
"B-cell receptor-associated protein 31, P51572",listed as a hit,[17],yes
"Syntaxin-7, O15400",listed as a hit,[18],yes
same,listed as a hit,Zinc finger protein DPF3,yes
"Metastasis-associated protein MTA1, Q13330",listed as a hit,[19],yes
same,listed as a hit,[20],yes
same,listed as a hit,Protein DOP1B,yes
same,listed as a hit,[21],yes
same,listed as a hit,[22],yes
same,listed as a hit,[23],yes
same,listed as a hit,Histone deacetylase 1 [24],yes
"Histone-binding protein RBBP7, Q16576",listed as a hit,[25],yes
"Transcriptional repressor p66-beta, Q8WXI9",listed as a hit,[26],yes
"Guanine nucleotide-binding protein G(i) subunit alpha-2, P04899",listed as a hit,[27],yes
"Heat shock 70 kDa protein 6, P17066",listed as a hit,[28],yes
"Tubulin beta-4B chain, P68371",listed as a hit,Tubulin alpha-3E chain,yes
"AP-2 complex subunit alpha-1, O95782",listed as a hit,AP-2 complex subunit mu,yes
"Proteasome subunit alpha type-7, O14818",listed as a hit,[29],yes
"Proteasome subunit beta type-1, P20618",listed as a hit,[30],yes
"Proteasome subunit beta type-3, P49720",listed as a hit,[31],yes
"Proteasome subunit alpha type-6, P60900",listed as a hit,[31],yes
"Calnexin, P27824",listed as a hit,[32],yes
"Paired amphipathic helix protein Sin3b, O75182",listed as a hit,Histone deacetylase 1 [24],yes
"14-3-3 protein gamma, P61981",listed as a hit,14-3-3 protein epsilon,yes
"Glycerol-3-phosphate acyltransferase 4, Q86UL3",listed as a hit,[33],yes
"Charged multivesicular body protein 1b, Q7LBR1",listed as a hit,[34],yes
same,listed as a hit,[35],yes
"Charged multivesicular body protein 2a, O43633",listed as a hit,[34],yes
same,listed as a hit,[36],yes
same,listed as a hit,[35],yes
same,listed as a hit,[18],yes
"Programmed cell death 6-interacting protein, Q8WUM4",listed as a hit,[37],yes
"Peroxiredoxin-4, Q13162",listed as a hit,[38],yes
"Integrin alpha-V, P06756",listed as a hit,Integrin beta-5,yes
"Laminin subunit beta-1, P07942",listed as a hit,Laminin subunit gamma-1,yes
"Splicing factor 3A subunit 2, Q15428",listed as a hit,[39],yes
"U2 small nuclear ribonucleoprotein A', P09661",listed as a hit,[40],yes
"Splicing factor 3B subunit 3, Q15393",listed as a hit,[41],yes
"U2 snRNP-associated SURP motif-containing protein, O15042",listed as a hit,Splicing factor 45,yes
"Vesicle transport through interaction with t-SNAREs homolog 1B, Q9UEU0",listed as a hit,Syntaxin-8,yes
"U2 small nuclear ribonucleoprotein B'', P08579",listed as a hit,[42],yes
"Vacuolar protein sorting-associated protein 33A, Q96AX1",listed as a hit,[43],yes
"Syntaxin-16, O14662",listed as a hit,[44],yes
same,listed as a hit,[45],yes
"Alpha-soluble NSF attachment protein, P54920",listed as a hit,[45],yes
"U3 small nucleolar RNA-interacting protein 2, O43818",listed as a hit,[46],yes
"Metastasis-associated protein MTA2, O94776",listed as a hit,[20],yes
same,listed as a hit,[47],yes
"Coiled-coil domain-containing protein 7, Q96M83",listed as a hit,Plexin-A1,yes
"Polyadenylate-binding protein 4, Q13310",listed as a hit,[48],yes
"Protein ZBED11, P0CF97",listed as a hit,[49],yes
"Proteasome subunit beta type-5, P28074",listed as a hit,[50],yes
"Elongation factor 1-beta, P24534",listed as a hit,[51],yes
"Putative heat shock protein HSP 90-beta 2, Q58FF8",listed as a hit,[52],yes
"RNA-binding Raly-like protein, Q86SE5",listed as a hit,RNA-binding protein Raly,yes
"Protein disulfide-isomerase, P07237",listed as a hit,[53],yes
"Serine palmitoyltransferase 1, O15269",listed as a hit,[54],yes
"MAP/microtubule affinity-regulating kinase 3, P27448",listed as a hit,[55],yes
"Microtubule-associated protein 1B, P46821",listed as a hit,[56],yes
"Titin, Q8WZ42",listed as a hit,[57],yes
"Homeobox protein Hox-B3, P14651",listed as a hit,[58],yes
"Flotillin-2, Q14254",listed as a hit,THO complex subunit 2,yes
"THO complex subunit 5, Q13769",listed as a hit,THO complex subunit 3,yes
"Interferon-inducible double-stranded RNA-dependent protein kinase activator A, O75569",listed as a hit,[22],yes
"Rho-related GTP-binding protein RhoC, P08134",listed as a hit,[59],yes
"Frizzled-9, O00144",listed as a hit,[60],yes
